Source: PubChem BioAssay
Active and inactive are the calls of the source.

Legend:
[1] = test system: Plasmodium falciparum Sir2 (PF13_0152, Sir2A); experiment: Plasmodium falciparum Sir2A binding compounds – biochemical, small-molecule microarray, 635 nm fluorescence, primary screen (AID 1098); conditions: fluorescence 635 nm, higher = more signal;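 note: score merges spot fluorescence intensity with its signal-to-noise ratio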
[2] = probe aDKK1 binding to arrayed compounds – biochemical, biotinylated probe, 635/667 nm fluorescence, primary screen (AID 1099); conditions: small-molecule microarray, higher = more signal;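 note: score merges 667nm spot fluorescence with signal to noise across triplicate slides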
[3] = probe aCHRDL2 binding to arrayed compounds – biochemical, biotinylated probe, 635/667 nm fluorescence, primary screen (AID 1100); conditions: small-molecule microarray, higher = more signal
[4] = change in splice reporter luminescence, either direction, cell-based, HEK293, spliceosome inhibition project, primary screen (AID 1101); conditions: HEK293 splicing luciferase reporter, 24 h, higher = more signal, called active from +8 up or from −8 down;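 note: HEK293 cells carrying a splicing-competent luciferase reporter gene; test concentration not given here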
[5] = target: Fibroblast growth factor 10 (Homo sapiens) (UniProt O15520); experiment: compounds binding fibroblast growth factor 10 – biochemical, small-molecule microarray, 635 nm fluorescence, primary screen (AID 1102); conditions: FGF10 binding, fluorescence 635 nm, higher = more signal
[6] = test system: glycogen synthase kinase-3 (GSK3A per assay name; protocol says GSK3B); experiment: compounds binding glycogen synthase kinase-3 – biochemical, small-molecule microarray, 635 nm fluorescence, GSK3A, primary screen (AID 1103); conditions: fluorescence 635 nm, higher = more signal; note: the record names both GSK3A and GSK3B
[7] = target: Epidermal growth factor receptor (Homo sapiens) (UniProt P00533); experiment: compounds binding epidermal growth factor receptor – biochemical, small-molecule microarray, 635 nm fluorescence, primary screen (AID 1104); conditions: EGFR binding, higher = more signal;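 note: score merges 667 nm emission intensity with spot signal to noise over triplicate slides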
[8] = target: Follistatin-related protein 3 (Homo sapiens) (UniProt O95633); experiment: compounds binding follistatin-related protein 3 – biochemical, small-molecule microarray, 635 nm fluorescence, primary screen (AID 1105); conditions: FSTL3 binding, higher = more signal;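 note: score merges emission near 667 nm and signal to noise per printed spot across three slides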
[9] = target: Dickkopf-related protein 1 (Homo sapiens) (UniProt O94907); experiment: small molecules binding DKK1 protein – biochemical, small-molecule microarray, 635 nm fluorescence scan, primary screen (AID 1106); conditions: higher = more signal;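 note: score merges emission near 667 nm with signal to noise over three replicate slides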
[10] = test system: Inhibin beta A chain (activin A); experiment: small molecules binding activin A – biochemical, small-molecule microarray, 635 nm fluorescence scan, primary screen (AID 1107); conditions: INHBA, higher = more signal;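 note: mouse activin A protein probed at 4.33 µg/mL on printed slides; score merges bound-protein fluorescence near 667 nm with spot signal-to-noise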
[11] = test system: Human papillomavirus type 1a protein E7 (residues 44-93); experiment: small molecules binding HPV E7 44-93 – biochemical, small-molecule microarray, residues 44-93, 635 nm fluorescence, primary screen (AID 1108); conditions: fluorescence 635 nm, higher = more signal;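 note: E7 fragment applied at 1 µg/mL in TBST for 1 h at 4 C; score combines spot fluorescence with its signal to noise ratio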
[12] = hepatitis C replication reporter changes, two-sided – Huh7 cells, luciferase reporter, HCV replication inhibitor project, primary screen (AID 1109); conditions: Huh7 HCV replicon luciferase reporter, 48 h; higher = more signal;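 note: huh7 hepatoma cells harbouring a luciferase neomycin HCV replicon reporter; luciferase luminescence as measure of HCV replicon replication; test concentration not given here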
[13] = target: Left-right determination factor 2 (Homo sapiens) (UniProt O00292); experiment: small molecules binding LEFTY2 protein – biochemical, small-molecule microarray, 635 nm fluorescence scan, primary screen (AID 1110); conditions: higher = more signal
[14] = target: Calmodulin-1 (Homo sapiens) (UniProt P0DP23); experiment: small molecules binding calmodulin-1 with EGTA – biochemical, small-molecule microarray, Cy5-labelled CALM1, profiling panel (AID 1111); conditions: Cy5-CALM1 binding fluorescence, higher = more signal;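 note: labelled calmodulin applied in Tris saline Tween buffer holding calcium plus EGTA and DTT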
[15] = target: Calmodulin-1 (Homo sapiens) (UniProt P0DP23); experiment: small molecules binding Ca-loaded calmodulin-1 – biochemical, small-molecule microarray, Cy5-labelled CALM1, plus calcium, artefact control for SMM control-protein annotation, profiling panel (AID 1112); conditions: Cy5-CALM1 binding fluorescence, higher = more signal;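 note: score merges spot fluorescence with signal to noise from triplicate slides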
[16] = probe aWnt5a binding to arrayed compounds – biochemical, biotinylated probe, 635/667 nm fluorescence, primary screen (AID 1113); conditions: small-molecule microarray, higher = more signal;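 note: score merges 667 nm fluorescence intensity with signal-to-noise per printed feature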
[17] = probe aShh binding to arrayed compounds – biochemical, biotinylated probe, 635/667 nm fluorescence, primary screen (AID 1114); conditions: small-molecule microarray, higher = more signal;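 note: probe is biotin-labelled aShh protein from a stem cell growth factor screen; measures binding of labelled protein to compounds printed on the slide; score merges feature fluorescence at 667 nm with signal-to-noise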
[18] = probe aNog binding to arrayed compounds – biochemical, biotinylated probe, 635/667 nm fluorescence, primary screen (AID 1115); conditions: small-molecule microarray, higher = more signal;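 note: probe is biotinylated aNog protein used at 0.15 µg/mL for 1 h at 4 C; z-score combines 667 nm fluorescence of each spot with its signal to noise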
[19] = target: Torsin-1A-interacting protein 1 (Homo sapiens) (UniProt Q5JTV8); experiment: compound microarray binding of lysate hLAP1 – cell lysate, small-molecule microarray, COS7 lysate, 635/667 nm fluorescence, primary screen (AID 1116); conditions: 635 nm fluorescence, higher = more signal
[20] = target: Alpha-bungarotoxin (Bungarus multicinctus) (UniProt P60615); experiment: compounds binding labelled alpha-BTX control protein – biochemical, small-molecule microarray, Alexa647 label, 635/667 nm fluorescence, artefact control for SMM control protein annotation, profiling panel (AID 1117); conditions: alpha-BTX-A647 binding fluorescence, higher = more signal
Alpha-bungarotoxin (Bungarus multicinctus), sequence (P60615 whole entry, looked up): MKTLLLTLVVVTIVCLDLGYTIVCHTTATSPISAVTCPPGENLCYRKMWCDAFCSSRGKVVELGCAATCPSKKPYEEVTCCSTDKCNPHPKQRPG

Left-right determination factor 2 (Homo sapiens), sequence (O00292 whole entry, looked up): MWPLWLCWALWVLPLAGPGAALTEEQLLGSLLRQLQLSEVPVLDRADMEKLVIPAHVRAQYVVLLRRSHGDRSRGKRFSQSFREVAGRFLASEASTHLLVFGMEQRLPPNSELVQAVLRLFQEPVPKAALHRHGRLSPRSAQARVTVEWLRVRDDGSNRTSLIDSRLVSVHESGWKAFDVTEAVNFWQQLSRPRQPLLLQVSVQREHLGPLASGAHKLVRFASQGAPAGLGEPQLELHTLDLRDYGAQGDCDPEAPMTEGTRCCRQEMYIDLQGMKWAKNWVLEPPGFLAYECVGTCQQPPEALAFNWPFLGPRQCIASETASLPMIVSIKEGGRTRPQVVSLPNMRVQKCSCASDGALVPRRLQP
Dickkopf-related protein 1 (Homo sapiens), sequence (O94907 whole entry, looked up): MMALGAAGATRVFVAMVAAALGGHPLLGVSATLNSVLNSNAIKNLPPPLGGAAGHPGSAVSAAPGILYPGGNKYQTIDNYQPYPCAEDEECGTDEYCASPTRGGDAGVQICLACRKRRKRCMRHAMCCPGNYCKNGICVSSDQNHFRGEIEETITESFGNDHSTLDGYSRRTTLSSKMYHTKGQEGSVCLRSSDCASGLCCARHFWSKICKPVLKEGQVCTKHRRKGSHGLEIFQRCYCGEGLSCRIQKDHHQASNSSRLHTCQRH
Epidermal growth factor receptor (Homo sapiens), sequence (P00533 whole entry, looked up): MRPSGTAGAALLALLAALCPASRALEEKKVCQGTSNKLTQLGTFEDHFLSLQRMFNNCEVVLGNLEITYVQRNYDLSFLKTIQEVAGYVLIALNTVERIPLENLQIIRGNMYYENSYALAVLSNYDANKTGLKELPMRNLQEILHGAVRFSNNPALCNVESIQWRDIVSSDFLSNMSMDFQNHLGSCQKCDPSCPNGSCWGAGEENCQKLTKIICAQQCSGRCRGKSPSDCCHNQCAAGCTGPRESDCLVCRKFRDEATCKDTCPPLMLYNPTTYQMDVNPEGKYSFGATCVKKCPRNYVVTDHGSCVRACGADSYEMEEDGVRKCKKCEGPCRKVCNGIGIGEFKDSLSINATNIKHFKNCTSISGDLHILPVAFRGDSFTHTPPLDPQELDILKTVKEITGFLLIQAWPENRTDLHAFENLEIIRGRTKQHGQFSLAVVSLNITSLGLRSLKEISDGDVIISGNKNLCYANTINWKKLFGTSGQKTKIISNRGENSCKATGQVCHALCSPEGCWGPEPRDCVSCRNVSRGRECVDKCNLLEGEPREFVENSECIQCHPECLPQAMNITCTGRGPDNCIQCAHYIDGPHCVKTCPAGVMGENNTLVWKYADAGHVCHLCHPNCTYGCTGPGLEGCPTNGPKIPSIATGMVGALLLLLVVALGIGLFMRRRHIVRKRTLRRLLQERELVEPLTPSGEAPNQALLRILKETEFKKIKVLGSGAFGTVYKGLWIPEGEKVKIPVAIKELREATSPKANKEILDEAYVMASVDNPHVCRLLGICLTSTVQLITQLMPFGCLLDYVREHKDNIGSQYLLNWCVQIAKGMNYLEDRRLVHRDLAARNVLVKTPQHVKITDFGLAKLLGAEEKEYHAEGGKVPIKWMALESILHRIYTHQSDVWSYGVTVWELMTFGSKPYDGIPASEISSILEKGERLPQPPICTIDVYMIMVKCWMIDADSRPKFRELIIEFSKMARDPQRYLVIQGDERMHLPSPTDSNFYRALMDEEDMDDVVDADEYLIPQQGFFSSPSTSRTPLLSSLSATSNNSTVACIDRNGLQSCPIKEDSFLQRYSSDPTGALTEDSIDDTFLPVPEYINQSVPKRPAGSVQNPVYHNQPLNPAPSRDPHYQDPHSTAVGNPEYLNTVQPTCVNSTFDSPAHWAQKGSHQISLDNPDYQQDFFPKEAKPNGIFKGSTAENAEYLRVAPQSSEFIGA
Torsin-1A-interacting protein 1 (Homo sapiens), sequence (Q5JTV8 whole entry, looked up): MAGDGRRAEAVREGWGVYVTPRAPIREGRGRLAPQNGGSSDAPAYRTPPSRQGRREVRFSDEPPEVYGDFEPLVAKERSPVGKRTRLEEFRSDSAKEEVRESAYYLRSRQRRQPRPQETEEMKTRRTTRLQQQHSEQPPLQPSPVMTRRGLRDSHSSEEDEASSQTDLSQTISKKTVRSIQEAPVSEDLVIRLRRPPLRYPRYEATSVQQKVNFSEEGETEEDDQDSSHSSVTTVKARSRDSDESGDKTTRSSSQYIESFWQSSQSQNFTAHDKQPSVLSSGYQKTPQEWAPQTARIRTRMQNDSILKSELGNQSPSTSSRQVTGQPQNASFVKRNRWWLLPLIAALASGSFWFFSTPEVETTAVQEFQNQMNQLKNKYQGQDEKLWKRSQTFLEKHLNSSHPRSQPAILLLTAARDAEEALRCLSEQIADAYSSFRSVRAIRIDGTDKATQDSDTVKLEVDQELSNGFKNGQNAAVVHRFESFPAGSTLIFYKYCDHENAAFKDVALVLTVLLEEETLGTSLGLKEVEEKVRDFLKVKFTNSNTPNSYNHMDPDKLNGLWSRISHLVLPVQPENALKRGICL
Fibroblast growth factor 10 (Homo sapiens), sequence (O15520 whole entry, looked up): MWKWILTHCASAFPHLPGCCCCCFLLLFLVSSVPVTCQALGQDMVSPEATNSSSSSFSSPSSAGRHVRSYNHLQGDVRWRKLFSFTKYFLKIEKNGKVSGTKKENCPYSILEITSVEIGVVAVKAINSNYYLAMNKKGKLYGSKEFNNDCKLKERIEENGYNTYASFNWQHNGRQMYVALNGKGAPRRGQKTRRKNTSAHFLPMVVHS
Follistatin-related protein 3 (Homo sapiens), sequence (O95633 whole entry, looked up): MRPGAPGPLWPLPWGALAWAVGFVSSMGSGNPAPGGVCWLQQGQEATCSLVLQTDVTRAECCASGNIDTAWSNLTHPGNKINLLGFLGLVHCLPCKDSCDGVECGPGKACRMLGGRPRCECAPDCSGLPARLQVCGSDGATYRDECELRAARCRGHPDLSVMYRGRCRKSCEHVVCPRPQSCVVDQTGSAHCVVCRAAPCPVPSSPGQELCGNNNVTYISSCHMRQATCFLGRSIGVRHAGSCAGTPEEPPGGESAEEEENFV

Structure (SMILES)	composite z-score [1]	composite z-score [2]	composite z-score [3]	z-score [4]	composite z-score [5]	composite z-score [6]	composite z-score [7]	composite z-score [8]	composite z-score [9]	composite z-score [10]	composite z-score [11]	z-score [12]	composite z-score [13]	composite z-score [14]	composite z-score [15]	composite z-score [16]	composite z-score [17]	composite z-score [18]	composite z-score [19]	composite z-score [20]
O=C1c2ccccc2[C@@]2(Cc3ccccc3N(CCN3CCOCC3)C2=O)[C@H](c2ccc(CO)cc2)N1Cc1ccccc1	0.878	-0.0074	0.278	-0.765 (inactive)	-0.667	-1.23	-1.17	-0.267	-0.391	0.819	-0.22	-0.446	-0.976	-0.211	-0.11	-0.128	-0.0709	-0.5	1.01	0.175
O=C1c2ccccc2[C@@]2(Cc3ccccc3N(CC(F)(F)F)C2=O)[C@H](c2ccc(CO)cc2)N1Cc1ccccc1Cl	0.0888	-0.237	-0.524	-0.311 (inactive)	0.466	0.612	0.509	0.725	0.558	0.531	0.265	0.078	0.547	-0.146	-0.684	-0.166	-0.17	-0.282	0.156	0.287
COc1cc2c(cc1O)C=[N+](Cc1cccc(OC(F)(F)F)c1)CC2	0.674	-0.084	0.39	-0.663 (inactive)	-0.0931	-0.104	0.128	0.534	0.141	0.994	-1.28	-0.556	-0.402	-0.579	-0.149	-0.158	-0.206	-0.294	0.15	0.0656
COCCOC(=O)N1C(=O)[C@@]2(c3cc(C#Cc4ccc(OC)cc4)ccc31)[C@H](c1ccccc1OCCO)N1[C@H](c3ccccc3)[C@H](c3ccccc3)OC(=O)[C@H]1[C@@H]2C(=O)N1CCN(c2ncccn2)CC1	0.864	-0.0148	0.116	-0.0173 (inactive)	0.743	0.806	0.339	0.369	0.27	0.345	1.18	-1.49	0.278	0.694	0.805	-0.118	0.13	0.121	0.949	0.876
COc1ccc(CCNC(=O)[C@@]2(Sc3ccc(C)cc3)CC(=O)N(C3CCCCC3)[C@@H]2c2ccc(CO)cc2I)cc1	1.09	-0.0662	0.44	0.451 (inactive)	0.724	0.974	0.0902	1.03	0.0743	0.327	1.38	-2.77	0.0072	0.99	0.161	-0.0903	0.323	-0.158	0.95	0.649
CCN(CC)c1ccc(N2CC=CC34O[C@@H]5/C=C\CCCOC(=O)C5[C@H]3C(=O)N(CCO)[C@@H]4C2=O)cc1 (stereo not given in full)	1.1	-0.221	0.63	-0.375 (inactive)	-1.12	-0.404	-1.28	-0.957	-1.14	0.0809	-0.0422	-0.684	-0.85	-0.557	0.172	-0.113	-0.0769	-0.406	-0.233	-0.259
CC(C)(C)OC(=O)CC[C@]12N=C(c3ccc(OCCCO)cc3)O[C@H]1c1ccccc1N(CCS(=O)(=O)c1ccccc1)C2=O	1.17	0.438	0.52	0.0112 (inactive)	0.905	1.23	0.545	0.975	0.445	0.924	1.39	-0.664	0.497	0.234	-0.353	0.0706	0.287	-0.344	0.751	1.41
O=C1O[C@H](c2ccccc2)[C@H](c2ccccc2)N2[C@H]1[C@@H](C(=O)Nc1nc3ccccc3s1)[C@]1(C(=O)Nc3ccc(C#CCCO)cc31)[C@H]2c1ccc(OCCO)cc1	1.59	-0.198	-0.144	-0.0209 (inactive)	1.33	1.31	0.468	1.14	0.379	0.408	1.39	-1.65	0.436	1.26	0.0502	0.0927	0.184	1.15	1.07	0.753
CN1C(=O)C2C=CC(C(O)C3CCCCC3)N(Nc3ccc([N+](=O)[O-])cc3[N+](=O)[O-])C2C1=O (stereo not given)	0.912	0.778	0.906	1.84 (inactive)	0.911	0.323	0.374	1.29	-0.33	0.738	1.28	-0.613	0.0511	1.42	0.377	-0.0472	0.13	1.59	1.28	1.34
COC(=O)[C@@]1(Cc2ccc(F)cc2)[C@H]2c3cc(C(=O)N(C)C)n(CC4CC4)c3C[C@H]2CN1C(=O)c1ccccc1	-0.0199	2.38	1.41	-1.59 (inactive)	1.4	1.31	0.463	1.18	-0.637	0.14	1.45	-1.14	0.0265	2.21	1.39	1.05	1.38	0.816	0.156	1.69
CN1C(=O)[C@]2(Cc3ccccc3)N=C(c3ccc(OCCCO)cc3)O[C@@H]2c2ccccc21	1.19	0.566	0.913	-1.18 (inactive)	1.33	1.28	0.367	0.459	0.505	1.14	1.46	-1.36	0.235	0.33	-0.323	0.0761	0.0469	0.849	1.3	0.51
